Test results taken from the supplement of paper PMC10105736.

Assays:
Assay in all cases: MAPPIT interaction score (arbitrary units); higher = stronger binary interaction signal, active = hit call of the paper;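 active = MAPPIT score above the 99th percentile of random reference set scores in the same batch; inactive = at or below it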
Ing3 = conditions: MAPPIT configuration: N-N; pair source set: Curagen_low_conf
Jupiter = conditions: MAPPIT configuration: N-N; pair source set: DPIM
JMJD4 = conditions: MAPPIT configuration: N-N; pair source set: Curagen_low_conf
Pdha = conditions: MAPPIT configuration: N-N; pair source set: Lit-BS-16
Pih1D1 = conditions: MAPPIT configuration: N-N; pair source set: Finley_Y2H
Sms = conditions: MAPPIT configuration: N-N
JIL-1 = conditions: MAPPIT configuration: N-N; pair source set: Lit-BM-16
TrxT = conditions: MAPPIT configuration: N-N; pair source set: screen_2
Pfdn2 = conditions: MAPPIT configuration: N-N; pair source set: Lit-BM-16
LRR = conditions: pair source set: RRS
Jheh2 = conditions: MAPPIT configuration: N-N; pair source set: Lit-BS-16
Ilp6 = conditions: pair source set: RRS
Kaz = conditions: MAPPIT configuration: N-N; pair source set: Curagen_low_conf
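Also: HEK293T cells with Epo stimulation, STAT-responsive firefly luciferase reporter, fold induction versus unstimulated cells divided by the larger fold induction of two negative controls lacking either bait or prey.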

B1: HBS1 (protein)
chain: MSRHRIVRTMDYNDEYDGYDDIYGHSVEDEHCISPTDAQQWLYDRARGQQSISAFISKNKDIQEEEADEDEDEDAAFAKARRDSESFQMPQLDEIEQAKLSSCVDEVRSVVGDAVSERRIVETSMKFDYDMQKILDEILNEETNKSAKPAVNKMKAPAAPVLPKTVSKTVPTPPPKISLKEPRRGFEIPSPKVPSSPVVSGRNTPVDISAGDDISRSSATVFKVSKEQAVRNARQLYEKERADQKSHIHMIVIGHVDAGKSTLMGHLLYDTGNVSQRVMHKHEQESKKLGKQSFMYAWVLDETGEERARGITMDVGQSRIETKTKIVTLLDAPGHKDFIPNMISGATQADVALLVVDATRGEFESGFELGGQTREHAILVRSLGVNQLGVVINKLDTVGWSQDRFTEIVTKLKSFLKLAGFKDSDVSFTPCSGLTGENLTKKAQEPALTNWYSGRHLLDVIENFKIPERAIDRPLRMSVSDIYKGTGSGFCISGRVETGVLCLNDKVLVGASREQAQVKSLTMNEFPQTCVFAGDQVSVTLPALDINNVTVGCIISDPQTPIPVTTRFQARIIVFNVKVPITMGFPVLLHHQSLIEPAVVCKLTASIHKSTGEVVKKKPRCLGNNSCALVELETSRPICIERYADFKELGRVMLRVAGVTIAAGMVTKIR
MAPPIT interaction score (Ing3): 0.0794 (inactive)

B2: rswl (protein)
chain: MLKHFARWRLGSQLLKGCAAPVRQASKTSSAENLIAGTEEPQKKFVNPFSQPAPALSNDTISENKEERDKRLKVLQLEADIAHQEGRRVPSLEFFKDHHWEHVLTLPTKSARIKYFGYLWQIEMKKEADQRKKAERAKEAERRVAEMRKEREENTHIIYGLGHTSLFLRIYDTTINHWQNNRLTRAMQFAPKMVLDCSYDEHMNNREATYAAKQLMMCFAENRMNDEPFDLHYCNTQMDSRCMQSLQRYIPTMHNPEFPINLHSKCFTELFPKQNLVYLTPHCREDLVTYNPDDIYIVGAMVDTMNNEPLSLAKAKRLGLRMARLPLDRYLQWGSGSGKSLTLNQMINIMLDLKKTGDWDTALKHVPRRKVVQNEFQPRREKDHWSTGTRARKLNMRIDHLFDFDENRRQATSYATPQNVRQRREGLEFQLDTWATGKQKKKQRQN
MAPPIT interaction score (Jupiter): 0.211 (inactive)

B3: Hsp60B (protein)
chain: MFRSCVPKAITSSRCFARMYSKDVRFGSGVRAMMIRGVDILADAVAVTMGPKGRSVIVERPWTSPKITKDGFTVARSIALKDQHMNLGAKLVQDVADNTNESAGDGTTTATVLARAIAKEGFNQITMGANPVEIRRGVMLAVDVVKDKLKEMSKAVETREEIQQVATLSANGDTEIGRLIGEATDKVGPRGTITVKDGKRLKDELNIIQGLRFDNGYVSPFFVNSSKGSKVEFANALVMISLKKITGLSQIVKGLEQSLRQRRPLIIIAEDISGEALNALVLNKLRLGLQVCAVKSPSYGHHRKELIGDISAATGATIFGDDINYSKMEEAKLEDLGQVGEAVISKDSTMLLQGKPKTGLLEMRIQQIQDELAEKQIKPEQRDRLRQRLSALTKGVAVLHIGGGSEVEVNEKKDRVVDALNATRAAIEEGIVPGGGTAFLRCIPYLQELKTESADLQKGVDIVCNALRMPCQTIAQNAGVDGPMVVAKVLNGSEDYGYDAMGDEYCRLVEKGIIDPTKVLRTAITDAAGVASLLSTTEVVITDSRNDDLLSKLSGAGGGMDDGLDMNMGGLEELAALSGLGGMGGMGGMGGMGGMGGMGGGFGGMGAGGGMSASASNDGPTAEEMNEMVKAIPGMEQVEVRDIDSGMM
MAPPIT interaction score (JMJD4): 0.939 (inactive) | MAPPIT interaction score (Pdha): 1.16 (inactive) | MAPPIT interaction score (Pih1D1): 0.845 (inactive) | MAPPIT interaction score (Sms; pair source set: Finley_Y2H): 1.94 (inactive) | MAPPIT interaction score (Sms; pair source set: Lit-BM-16): 1.8 (inactive)

B4: msl-2 (protein)
chain: MAQTAYLKVTRIAMRSASNLSKRRVEELNSGLGELRQLLSCVVCCQLLVDPYSPKGKRCQHNVCRLCLRGKKHLFPSCTQCEGCSDFKTYEENRMMAAQLLCYKTLCVHLLHSALFGELAGMRPQVARELVPRIKLPPKTTQEFIREGSNISDTFDIFLPQPDLPFLKDMPTSLPAETPPTSAVTTPELPYDHHLNISDIEAEAAATAEQGHFSPLPLLPTGSRMGMLSHAGQIVIATESSESGFMDQAWTDQVDLSGTVSVSKYTNSGNNFAVSYVMPTSATTKFDPQELQIGQVVQMADSTQLAVLAAVEETVETSTQLTVLSTTVEETVETSTQLEVLTSAEEPNEISDQLANLQVEESDEALVEETVEEAEGTSIPSEVVAEHMEEDQHLDVHTSQSPTQTEMEEAVEEHVATKTQLGHVQTELQDAESLQKDFEDAKAAAEEAKEKEKDLHAISAELQKEDSDEPTLKRKRTRTLKASQAAKIEPVPSEVKTKVQSGKGALRRIRGKDKEEKVKPPKPKCRCGISGSSNTLTTCRNSRCPCYKSYNSCAGCHCVCCKNPHKEDYVESDEDDDLEDFEMPKDVPEPMTQSEEPVVAEPRQEENSMAPPDSSAPISLVPLNNLQQSQHPLVLVQNEKGEYQGFNIFQGSKPLDPVTVGFTIRVQLQHTDGFGSLPQYAYIMPTIDPPNPPAPSLSPPPPPAPDREVIEPPAKKFRTSRTRRGRANFSALDTVDELVSGGSRSNSAAGDRSSATDNAHSLFEEIMSGSDDL
MAPPIT interaction score (JIL-1): 0.418 (inactive) | MAPPIT interaction score (TrxT): 0.135 (inactive)

B5: Pfdn5 (protein)
chain: MAATPSAPAKSEMIDLTKLSPEQLIQIKQEFEQEITNVQDSLSTLHGCQAKYAGSKEALGTFQPNWENRQILVPLTSSMYVPGRVKDLNRFVIDIGTGYYIEKDLEGSKDYFKRRVEYVQEQIEKIEKIHLQKTRFYNSVMSVLEMKQAAAAKLQSQQQSQPAVTQSS
MAPPIT interaction score (Jupiter): -0.0979 (inactive) | MAPPIT interaction score (Pfdn2): 5.87 (active)

B6: CG33108 (protein)
chain: MSNISSVAPPPPPPPMIVTPSTPATTKERPVGDNITTDECTWACEYPEVQKGCYLSRVCQYTPPKHCQYYSVNSIVQVGPTCGLVALSMLLGGSPTADDLLKDAIDQEYTLNGELFSAQYLFELTRKHMPGPAACQLHVGPLDCKKVKELLKAGGCLLVPYDADVNHAPCVKNGHRAHWALIVGYLVDTQDRFYVLARHGKSRNLAVWPLDTLSQSNENLKEFAQPKGYPDDEFLLPPGGIGGSLGLNERCILVNGLPKQVIHVRWS
MAPPIT interaction score (LRR; MAPPIT configuration: N-C): 1.24 (inactive) | MAPPIT interaction score (LRR; MAPPIT configuration: N-N): -0.128 (inactive)

B7: Srp68 (protein)
chain: MVVQEDNPNTGDVQEKTETAPVAEPSKIFTVEILHMIKDAQQQHGLRHGDFQRYRGYCSRRIRRLRKALKYPQGDKRHFKRRDVTIGQLTGKKADERFIHIPLICAERAWAYAMQLKQESNTEPRKRFHLVNKLRRACFYALQLQELCNTEAFDARTKLECEAYVAWMHGTLHFELQLWKTAGEHLKRAQVVYENLGKALPEDEQELYRAKVNEFTPNLRYCAYNISGGASGGKIDEILELRAQGVLENLDVLVSQTKTESSEGLQTIDWRGRKVTVRPEKVRLFLLSAQELDKSLAKTTKQDAKIELIERILMDCKDAIQAVRDEIKQDPKLRSLTTGQTVSGVQYLLAYLSYIRHSRTLQRNLCLVEQAKLNFYDPNLQSQQNVGDGKRVRPQDLARLYEIILQNVTEMQQINGLEDDATYQSEVENLAITFKAFRCYYIALTLIDIKKWKEAVALYERASNYATEALKGKSSPEFQLQEELKKVVSAIDGCKFSAHAYSVLEDDNSEESGTTTKSQKTTKPLYERLSLYKEDQSLHTKAPNVFKLTPDMEPIPCKPIFFDLAMTYVELPSLEGKLESPGKKGASITGFVKGFLGWGGGGNK
MAPPIT interaction score (Jheh2): -0.0601 (inactive)

B8: Coprox (protein)
chain: MNALRHTISLVSLGTFQLVRRTRGPHARGFLLGTGLGLASFSAVTYAHSAEAVDPKVNGVQMNTSRFMAEPITDSKALLGDKENMRHRMEILIMEIQAEFCRALEAEENCGQKFKVDRWERPEGGGGITCVLQDGDVFEKAGVNISVVTGSLPPAAVQQMRARGKNLKEGASLPFFASGVSAVIHPRNPHVPTIHFNYRYFEVETAKGEKQWWFGGGTDLTPYYLCEKDASHFHQTLKSACDEHDPTYYPRFKKWCDDYFRIKHRNESRGIGGIFFDDIDSPNQEAAFNFVSSCARAVIPSYVPLVRKHKNREYGNNERQWQLLRRGRYVEFNLIYDRGTKFGLYTPGARYESILMSLPLHARWEYMHEPKSQSEEGKLMKVLKNPKDWV
MAPPIT interaction score (Ilp6; MAPPIT configuration: N-C): 0.0185 (inactive) | MAPPIT interaction score (Ilp6; MAPPIT configuration: N-N): -0.101 (inactive)

B9: Clp (protein)
chain: MDILLANVSGLQFKAERDLIEQVGAIPLPFYGMDKSIAAVCNFITRNGQECDKGSACPFRHIRGDRTIVCKHWLRGLCKKGDQCEFLHEYDMTKMPECYFYSRFNACHNKECPFLHIDPQSKVKDCPWYKRGFCRHGPHCRHQHLRRVLCMDYLAGFCPEGPSCKHMHPHFELPPLAELGKDQLHKKLPTCHYCGELGHKANSCKQYVGSLEHRNNINAMDHSGGHSGGYSGHSGHIEGADDMQSNHHSQPHGPGFVKVPTPLEEITCYKCGNKGHYANKCPKGHLAFLSNQHSHK
MAPPIT interaction score (Jupiter): -0.085 (inactive)

B10: Cpn (protein)
chain: MEPGTIPSPVSAPVAAPVTPSAVAAPVQVVSPAAVAPAPAAPIAVTPVAPPPTLASVQPATVTIPAPAPIAAASVAPVASVAPPVVAAPTPPAASPVSTPPVAVAQIPVAVSAPVAPPVAATPTPVAPIPVAAPVIATPPVAASAPTPAAVTPVVSPVIATPPVVPANTTVPVAAPVAAVPAAVPVVAPVLAPAVAPAVAPVVAETPAPPPVAEIPVATIPECVAPLIPEVSVVATKPLAAAEPVVVAPPATETPVVAPAAASPHVSVAPAVETAVVAPVSASTEPPVAAATLTTAPETPALAPVVAESQVAANTVVATPPTPAPEPETIAPPVVAETPEVASVAVAETTPPVVPPVAAESIPAPVVATTPVPATLAVTDPDVTASAVPELPPVIAPSPVPSAVAETPVDLAPPVLPPVAAEPVPAVVAEETPETPAPASAPVTIAALDIPEVAPVIAAPSDAPAEAPSAAAPIVSTPPTTASVPETTAPPAAVPTEPIDVSVLSEAAIETPVAPPVEVTTEVAVADVAPPEAAADLIIEPVEPPAPIPDLLEQTTSVPAVEAAESTSSPIPETSLPPPNEAVASPEVAVAPITAPEPIPEPEPSLATPTEPIPVEAPVVIQEAVDAVEVPVTETSTSIPETTVEYPVAEKVLDPAITEAPVTTQEPDVANINDGAPATEITTPAVEIVTAAAEVSDTAIPLIDPPVPQEIAVAEIPETETKPAEVIVEQSTIPIEAPVPEVSKYAEPVISEAPAAEVPITAGDNPDNTSVGISEVVPTIAEKAVEEVPTSEIPEQSSSPSDSVPVAKITPLLRDLQTTDVSLLAIAATLDAIGEKLKDQKARNQQVMDRLCEIEKILGPPKSN
MAPPIT interaction score (Kaz): 0.293 (inactive)
